# In PubChem BioAssay (NCATS):
# Inconclusive results are not listed. The source made the active and inactive calls. Calls come from the whole dose curve; as a rule, active = well fitted inhibition curve with a large enough effect; inconclusive = small, poorly fitted or top-dose-only effect; inactive = no such curve, though single readings can be large or run the other way.
# Tested on: Zika virus NS2B-NS3 protease (unlinked complex)
# Test: Primary screen GU Rhodamine qHTS for Zika virus inhibitors: Unlinked NS2B-NS3 protease assay (AID 1347159); note: nearly all actives have a fitted effect of over 60% in size
# Details: Recombinant ZIKV NS2B-NS3 protease, Rhodamine110 substrate fluorescence; series mostly up to 107 µM; activity change, negative = inhibition: at the top concentration
# From the text: Avindra Nath, Ph.D., National Institute of Neurological Disorders and Stroke (NINDS), Bethesda, MD
# Radhakrishnan Padmanabhan, Ph.D., Georgetown University (GU), Washington D.C.
# Zika Virus causes congenital defects, including microcephaly and is associated with Guillain-Barre syndrome, eningoencephalitis and myelitis in infected adult. […] Using a target-based approach, we hope to establish a screening paradigm to uncover novel, cell-active NS2B-NS3 protease (Zika Virus) specific inhibitors from NCATS' collection of small molecules using qHTS.
# Four assay panel was created to identify potential Zika Virus inhibitors. Namely, (1) GU unlinked NS2B-NS3 AMC tagged protease qHTS, (2) GU unlinked NS2B-NS3 Rhodamine tagged protease qHTS, (3) NINDS linked NS2B-NS3 AMC tagged protease qHTS, (4) NINDS linked NS2B-NS3 Rhodamine tagged protease qHTS. Active compounds were re-acquired and re-screened to confirm inhibition. Inhibitors were further screened against various confirmatory and counterscreens in dose response format.
# Early Translation Branch (ETB)
# National Center for Advancing Translational Sciences (NCATS), Rockville, MD
# National Institute of Health (NIH), Bethesda, Maryland
# Padmanabhan lab provided the NS2B hydrophilic domain and NS3 protease domain in a noncovalent complex used for the unlinked assay. Control compound aprotinin is obtained from Thermo Scientific (#78432; Waltham, Massachusetts). Rhodamine110 substrate ([N-Cbz]-Nle-Lys-Arg-Arg-Rhod110-Arg-Arg-Lys-Nle-[N-Cbz]) was purchased from either Genscript or Bachem.
# 1536-well Protease (Rhodamine110 Substrate) Assay:
# Briefly, 3 microL of enzyme (25 nM final concentration), in assay buffer (10 mM Tris-HCl pH 8.0 with 0.01% Tween 20) were dispensed into a 1,536-well solid-bottom black plate (Greiner Bio One, Monroe, NC). Twenty-three nL of compounds (final concentration range 7.28 nM to 114 microM) or control Aprotinin (final concentration range 3.47 nM to 114 microM) were transferred via Wako Pin-tool (Wako Automation, Richmond, VA). Samples were incubated (room temperature, protected from light) for 15 minutes followed by a 1 microL Rhodamine110 substrate addition (1.5 microM final concentration). Plates were then immediately read on a ViewLux High-throughput CCD imager (PerkinElmer, Waltham, MA) equipped with FITC fluorescence optics (480(20) nm excitation, 540(25) nm emission), then incubated (room temperature, protected from light) for 15 minutes (~15% conversion). The change in fluorescence intensity over the 15-minute reaction period was normalized against no-inhibitor and no-enzyme controls and the resulting percent inhibition data were fitted to a 4-parameter Hill equation. Aprotinin was used as intraplate control.
# % is set by controls: 0 for no effect and ±100 for the full control effect; potency is the fitted concentration of half-maximal effect.
SMILES,"activity change, negative = inhibition",Potency
C[N+]1(C)[C@@H]2CC[C@H]1CC(OC(=O)C(O)c1ccccc1)C2 (stereo not given in full),0% (inactive),
COc1cc2ncnc(Nc3ccc(Oc4ccccc4)cc3)c2cc1OC,48.2% (inactive),
CCOc1ccc(-c2nc(-c3cccc4c3CCC4NCCO)no2)cc1OCC (stereo not given),19.1% (inactive),
COc1ccc(NS(=O)(=O)c2sc3ccc(Cl)cc3c2C)cc1N1CCNCC1,106% (inactive),
C=CC(=O)N1CCN(C(=O)c2cc(-c3cc(Cl)ccc3Cl)c(Cl)cc2OC)CC1,-13.7% (inactive),
CC1(C)SC2C(NC(=O)[C@H](NC(=O)N3CCNC3=O)c3ccccc3)C(=O)N2C1C(=O)O (stereo not given in full),0% (inactive),
OC(CNCCc1c[nH]c2ccccc12)Cn1c2ccccc2c2ccccc21 (stereo not given),359% (inactive),
CC(=O)Nc1nc2c(Oc3cc(-c4ccc(C(F)(F)F)cc4)ncn3)cccc2s1,6.2% (inactive),
c1ccc(-c2cnc(Nc3ccc(OCCN4CCCC4)cc3)s2)cc1,165% (inactive),
O=C(CCCCCCC(=O)Nc1ccc(C2OC(CSc3nc(-c4ccccc4)c(-c4ccccc4)o3)CC(c3ccc(CO)cc3)O2)cc1)NO (stereo not given),,39.8 µM (active)
N#Cc1ccc2c(c1)CCN(CCC1CCC(NC(=O)c3ccnc4ccccc34)CC1)C2 (stereo not given),84% (inactive),
Cc1cc(C)c(-c2csc(NC(=O)c3ccccc3)n2)c(C)c1,60.8% (inactive),
COc1ccc2c(c1)CN(C(=O)CCN1CCC(Cc3ccccc3)CC1)CCS2,-0.93% [at 57.1 µM] (inactive),
CC(=O)N1CCN([C@H]2CCN(C(=O)N(C)[C@H](C)c3cc(C(F)(F)F)cc(C(F)(F)F)c3)[C@@H](c3ccc(F)cc3C)C2)CC1,-5.6% (inactive),
Cn1c(NC[C@@H](N)Cc2ccccc2)nc(-c2ccncc2)c(-c2ccc3ccccc3c2)c1=O,129% (inactive),
C/C=C/CC(C)C(O)C1C(=O)NC(CC)C(=O)N(C)CC(=O)N(C)C(CC(C)C)C(=O)NC(C(C)C)C(=O)N(C)C(CC(C)C)C(=O)NC(C)C(=O)NC(C)C(=O)N(C)C(CC(C)C)C(=O)N(C)C(CC(C)C)C(=O)N(C)C(C(C)C)C(=O)N1C (stereo not given),3.7% [at 57.1 µM] (inactive),
COc1cc(-c2cc(-c3cccc(O)c3)cnc2N)cc(OC)c1OC,12.1% (inactive),
Cc1ccc2c(Nc3ccc(Cl)cc3)nccc2c1Nc1ncccc1-c1ncnc2nc[nH]c12,-4.68% (inactive),
CC(CCC1(O)OC2CC3C4CC=C5CC(O[C@@H]6O[C@H](CO)[C@@H](O[C@@H]7O[C@H](CO)[C@@H](O)[C@H](O)[C@H]7O)[C@H](O)[C@H]6O[C@@H]6O[C@@H](C)[C@H](O)[C@@H](O)[C@H]6O)CCC5(C)C4CCC3(C)C2C1C)CO[C@@H]1O[C@H](CO)[C@@H](O)[C@H](O)[C@H]1O (stereo not given in full),1.68% [at 32.5 µM] (inactive),
CCCCC(=O)N(Cc1ccc(-c2ccccc2-c2nn[nH]n2)cc1)C(C(=O)O)C(C)C (stereo not given),10.9% (inactive),

SMILES,"activity change, negative = inhibition",Potency
CCOP(=O)(Cc1ccc(C(=O)Nc2ccc(Br)cc2C#N)cc1)OCC,0% [at 57.1 µM] (inactive),
CC1CCC(n2c3cnccc3c3cnc(Nc4ccc5c(n4)CCN(C(=O)CO)C5)nc32)CC1 (stereo not given),2.52% (inactive),
CC(=O)Nc1ccc(C(=O)Nc2ccccc2N)cc1,2.37% [at 57.1 µM] (inactive),
Cc1[nH]c(/C=C2\C(=O)Nc3ccc(F)cc32)c(C)c1C(=O)NC[C@H](O)CN1CCOCC1,1.23% (inactive),
CC(C)CCC[C@@H](C)[C@H]1CC[C@H]2[C@@H]3CC=C4C[C@@H](OC(=O)NCCN(C)C)CC[C@]4(C)[C@H]3CC[C@]12C,442% (inactive),
CC1CCN(C(c2ccc(F)cc2)c2ccc(C(C)C(=O)O)cc2-c2ccc(C(F)(F)F)cc2)CC1 (stereo not given),,1.58 µM (active)
C=C(C)C(=O)O[C@H]1[C@H]2C(=C)C(=O)O[C@@H]2C[C@@H](C)[C@@H]2O[C@@H]2C(=O)[C@](C)(O)[C@@H]1OC(C)=O,23.4% [at 57.1 µM] (inactive),
O=C(NC(NC(=S)Nc1ccc(F)c([N+](=O)[O-])c1)C(Cl)(Cl)Cl)C(c1ccccc1)c1ccccc1 (stereo not given),-25.6% [at 32.5 µM] (inactive),
CC1(C)CC23[C@@H]4CC(=O)[C@@H]2COC(=O)[C@@H]3CC[C@H]41,-3.63% (inactive),
CC(C)c1ccc(NC(=O)C(c2ccccc2)N(C)C(=O)Cc2c[nH]c3ccccc23)cc1 (stereo not given),,79.4 µM (active)
Cc1cc(N=Nc2ccc(S(=O)(=O)Nc3ccccn3)cc2)c(N)cc1O,0% (inactive),
O=C(c1ccc(F)c(F)c1Nc1ccc(I)cc1F)N1CC(O)(C2CCCCN2)C1 (stereo not given),178% (inactive),
COc1cc2nc(N3CCN(C)CC3)nc(NC3CCN(Cc4ccccc4)CC3)c2cc1OC,0% (inactive),
CCOC(=O)CCC(=O)O[C@H]1[C@H](O[C@@H]2[C@@H](C)[C@H](O[C@H]3C[C@@](C)(OC)[C@@H](O)[C@H](C)O3)[C@@H](C)C(=O)O[C@H](CC)[C@@](C)(O)[C@H](O)[C@@H](C)C(=O)[C@H](C)CC2(C)O)O[C@H](C)C[C@@H]1N(C)C (stereo not given in full),-3.78% (inactive),
C[C@@H](O[C@H]1OCCN(Cc2n[nH]nc2CN(C)C)[C@H]1c1ccc(F)cc1)c1cc(C(F)(F)F)cc(C(F)(F)F)c1,1.08% (inactive),
CC[C@@H](C)[C@H]1C(=O)O[C@H](C(C)C)C(=O)N(C)[C@@H](C(C)C)C(=O)O[C@H](C(C)C)C(=O)N(C)[C@@H](C(C)C)C(=O)O[C@H](CC(C)C)C(=O)N1C,3% [at 32.5 µM] (inactive),
CCC(=O)c1cc(-c2ccc(Cl)cc2)n(-c2ccc(S(N)(=O)=O)cc2)c1C,-26.5% (inactive),
CC1(C)SC2C(NC(=O)[C@H](C(=O)O)c3ccsc3)C(=O)N2C1C(=O)O (stereo not given in full),-8.28% (inactive),
CNCc1ccc(C)c(NC(=O)c2ccc(Nc3nc(-c4ccccc4)c4ccccc4n3)cc2)c1,6.12% (inactive),
CC1(C)CC[C@]2(C(=O)OC3OC(CO)C(O)C(O)C3O)CC[C@]3(C)C(=CCC4[C@@]5(C)CC[C@H](OC6OC(C(=O)O)C(O)C(O)C6O)C(CO)(CO)C5CC[C@]43C)[C@@H]2C1 (stereo not given in full),6.88% [at 32.5 µM] (inactive),
